We go through 9 compounds from PubChem BioAssay (NCI).

Test [1] in a line: NCI Yeast Anticancer Drug Screen. Data for the rad50 strain (AID 155).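 Note: 0% = growth of vehicle-only cultures of the same strain.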 The note with it: S. cerevisiae rad50 strain growth inhibition, active compounds read high. A digest of the protocol: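 Cells are treated with compound, grown, and their growth is then scored against vehicle-only cultures of the same repair-deficient yeast strain.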
Test [2] can be described thus: NCI Yeast Anticancer Drug Screen. Data for the mec2-1 strain (AID 157). As to conditions: S. cerevisiae mec2-1 strain, active compounds read high. A digest of the protocol: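 mec2-1 yeast strain, carrying an alteration in DNA damage repair or cell cycle control, was exposed to compounds; growth inhibition was measured relative to vehicle-treated controls.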
The nature of test [3]: NCI Yeast Anticancer Drug Screen. Data for the sgs1 mgt1 strain (AID 161).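 Note: 0% = growth of cultures given vehicle only.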 As to conditions: S. cerevisiae sgs1 mgt1 strain, active compounds read high. Summed up:
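Compounds are added to genetically altered yeast, and growth is compared with cultures given vehicle alone to give percent inhibition.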

A short description of test [4]: NCI Yeast Anticancer Drug Screen. Data for the cln2 rad14 strain (AID 165).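 Note: 0% = growth equal to vehicle treated cultures.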 As to conditions: S. cerevisiae cln2 rad14 strain, active compounds read high. Summed up:
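Yeast carrying cln2 and rad14 alterations (cell cycle control and DNA damage repair) were exposed to compounds. Growth inhibition was measured against vehicle-treated controls.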

A short description of test [5]: NCI Yeast Anticancer Drug Screen. Data for the bub3 strain (AID 167). As to conditions: S. cerevisiae bub3 mutant strain, active compounds read high. A digest of the protocol: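 Part of a panel of yeast mutants defective in DNA damage repair or cell cycle regulation. Each strain is grown with compound, and inhibition is calculated relative to solvent-treated cultures.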

Test [6] is described as follows: NCI Yeast Anticancer Drug Screen. Data for the mlh1 rad18 strain (AID 175). The note with it: S. cerevisiae mlh1 rad18 strain growth inhibition, active compounds read high. Summed up: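 Growth inhibition of the yeast strain was measured after compound exposure and expressed relative to vehicle-treated controls. The strain carries defined defects in DNA damage repair.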

Setting [7] is: at 5.0 µM (retest, dose inferred, filed as 0.5).
Setting [8] is: at 50.0 µM (retest, dose inferred, filed as 5.0).

About 79,000 compounds went through this panel and 15% of them were active in at least one assay; those are over-represented in the sample as a whole. A number with no mark means an inactive call. Activity calls are given as the source filed them. Cut-off read from the data, not from the text of the source: active = growth inhibition above about 70%; inactive = the rest.

For the compound `NC(C(=O)O)c1ccccc1Cl` (configuration not stated), the growth inhibition in test [1] (setting [7]) is -161%; in test [1] (setting [8]), -142%; in test [1] (at 50.0 µM), 21%; in test [2] (setting [7]) it was -51%; in test [2] (setting [8]) it was -48%; in test [2] (at 50.0 µM), 1.65%. In addition, the growth inhibition in test [3] (setting [7]) is -64%; in test [3] (setting [8]), -57%; in test [3] (at 50.0 µM) it was -2.5%; in test [4] (setting [7]), -61%; in test [4] (setting [8]) it was -56%; in test [4] (at 50.0 µM), 73.1% (active). In addition, the growth inhibition was -68% in test [5] (setting [7]); -69% in test [5] (setting [8]); -3.55% in test [5] (at 50.0 µM); -147% in test [6] (setting [7]); -106% in test [6] (setting [8]); 13.9% in test [6] (at 50.0 µM).
As for `NC(=O)c1ccc(N)nc1`, the growth inhibition was 5% in test [1] (setting [7]); 30% in test [1] (setting [8]); 20.9% in test [1] (at 50.0 µM); -28% in test [2] (setting [7]); -14% in test [2] (setting [8]); -14% in test [2] (at 50.0 µM). Further, the growth inhibition was -13% in test [3] (setting [7]); 3% in test [3] (setting [8]); 19.4% in test [3] (at 50.0 µM); 10% in test [4] (setting [7]); 15% in test [4] (setting [8]); 4.4% in test [4] (at 50.0 µM). The growth inhibition in test [5] (setting [7]) was -12%; in test [5] (setting [8]), 12%; in test [5] (at 50.0 µM) it was 11.2%; in test [6] (setting [7]) it was -10%; in test [6] (setting [8]), 8%; in test [6] (at 50.0 µM) it was 7.75%.
With `CCOc1ccc(/C=C/[N+](=O)[O-])cc1[N+](=O)[O-]`, the growth inhibition in test [1] (setting [7]) is 11%; in test [1] (setting [8]) it was 98% (active); in test [1] (at 50.0 µM), 95.6% (active); in test [2] (setting [7]), 7%; in test [2] (setting [8]), 99% (active); in test [2] (at 50.0 µM), 99.6% (active). Further, the growth inhibition in test [3] (setting [7]) was 9%; in test [3] (setting [8]) it was 99% (active); in test [3] (at 50.0 µM), 99.5% (active); in test [4] (setting [7]), 16%; in test [4] (setting [8]), 99% (active); in test [4] (at 50.0 µM), 99% (active). The growth inhibition was 9% in test [5] (setting [7]); 99% (active) in test [5] (setting [8]); 99.3% (active) in test [5] (at 50.0 µM); 12% in test [6] (setting [7]); 99% (active) in test [6] (setting [8]); 99.3% (active) in test [6] (at 50.0 µM).
In the case of `CCCCCCC1CCC2CCCC(C)N12` (configuration not stated), the growth inhibition in test [1] (setting [7]) is -5%; in test [1] (setting [8]) it was 67%; in test [1] (at 50.0 µM) it was 85.3% (active); in test [2] (setting [7]), -4%; in test [2] (setting [8]), 25%; in test [2] (at 50.0 µM), 70.8% (active). Further, the growth inhibition in test [3] (setting [7]) was 10%; in test [3] (setting [8]), 68%; in test [3] (at 50.0 µM) it was 88.2% (active); in test [4] (setting [7]), 14%; in test [4] (setting [8]) it was 43%; in test [4] (at 50.0 µM) it was 71.1% (active). Besides, the growth inhibition is -19% in test [5] (setting [7]); 74% (active) in test [5] (setting [8]); 89% (active) in test [5] (at 50.0 µM); 2% in test [6] (setting [7]); 57% in test [6] (setting [8]); 74.9% (active) in test [6] (at 50.0 µM).
For `S=C(S)N1CCOCC1`, the growth inhibition in test [1] (setting [7]) was 62%; in test [1] (setting [8]), 94% (active); in test [1] (at 50.0 µM), -11.9%; in test [2] (setting [7]), 50%; in test [2] (setting [8]), 84% (active); in test [2] (at 50.0 µM), 28.1%. The growth inhibition in test [3] (setting [7]) was 37%; in test [3] (setting [8]) it was 82% (active); in test [3] (at 50.0 µM), 42.7%; in test [4] (setting [7]) it was -2%; in test [4] (setting [8]), 75% (active); in test [4] (at 50.0 µM), -23.9%. In addition, the growth inhibition in test [5] (setting [7]) is 45%; in test [5] (setting [8]), 86% (active); in test [5] (at 50.0 µM), 98.3% (active); in test [6] (setting [7]), 60%; in test [6] (setting [8]), 88% (active); in test [6] (at 50.0 µM) it was 19.5%.
With `O=P1(NCCCl)OC(c2ccccc2)=CCN1CCCl` (configuration not stated), the growth inhibition was -1% in test [1] (setting [7]); -1% in test [1] (setting [8]); 97.9% (active) in test [1] (at 50.0 µM); -5% in test [2] (setting [7]); 6% in test [2] (setting [8]); 94.1% (active) in test [2] (at 50.0 µM). Further, the growth inhibition in test [3] (setting [7]) is 1%; in test [3] (setting [8]), -1%; in test [3] (at 50.0 µM) it was 99% (active); in test [4] (setting [7]) it was -2%; in test [4] (setting [8]) it was 5%; in test [4] (at 50.0 µM), 96% (active). Further, the growth inhibition is -2% in test [5] (setting [7]); -1% in test [5] (setting [8]); 89.6% (active) in test [5] (at 50.0 µM); -3% in test [6] (setting [7]); 1% in test [6] (setting [8]); 98.8% (active) in test [6] (at 50.0 µM).
`O=C1CCC[N]1[Hg][N]1CCCC1=O`: the growth inhibition in test [1] (setting [7]) was 44%; in test [1] (setting [8]), 46%; in test [1] (at 50.0 µM) it was 93.2% (active); in test [2] (setting [7]), 40%; in test [2] (setting [8]), 51%; in test [2] (at 50.0 µM), 94.6% (active). Also, the growth inhibition in test [3] (setting [7]) was 99% (active); in test [3] (setting [8]), 99% (active); in test [3] (at 50.0 µM), 94.2% (active); in test [4] (setting [7]), 66%; in test [4] (setting [8]) it was 97% (active); in test [4] (at 50.0 µM), 92% (active). Further, the growth inhibition was 99% (active) in test [5] (setting [7]); 98% (active) in test [5] (setting [8]); 93.8% (active) in test [5] (at 50.0 µM); 33% in test [6] (setting [7]); 51% in test [6] (setting [8]); 92.8% (active) in test [6] (at 50.0 µM).
With `O=c1oc2ccccc2c(O)c1C(C/C(CCN1CCCC1)=N\Nc1ccccc1)c1ccccc1` (configuration not stated), the growth inhibition in test [1] (setting [7]) was 3%; in test [1] (setting [8]), 3%; in test [1] (at 50.0 µM), 86.3% (active); in test [2] (setting [7]) it was -2%; in test [2] (setting [8]), -2%; in test [2] (at 50.0 µM), 80.7% (active). Moreover, the growth inhibition in test [3] (setting [7]) was 1%; in test [3] (setting [8]), 1%; in test [3] (at 50.0 µM), 87.8% (active); in test [4] (setting [7]) it was 8%; in test [4] (setting [8]), 8%; in test [4] (at 50.0 µM), 81.3% (active). For the same compound, the growth inhibition in test [5] (setting [7]) is -13%; in test [5] (setting [8]) it was -13%; in test [5] (at 50.0 µM), 81.7% (active); in test [6] (setting [7]), -6%; in test [6] (setting [8]) it was -6%; in test [6] (at 50.0 µM), 83.9% (active).
On to `CC(=O)OCC1OC(OC(C)C)[CH]([Hg][S]Cc2ccccc2)C(OC(C)=O)C1OC(C)=O` (configuration not stated), for which the growth inhibition in test [1] (setting [7]) was 99% (active); in test [1] (setting [8]) it was 98% (active); in test [1] (at 50.0 µM) it was 54.8%; in test [2] (setting [7]), 99% (active); in test [2] (setting [8]), 99% (active); in test [2] (at 50.0 µM), 57.9%. Further, the growth inhibition is 94% (active) in test [3] (setting [7]); 98% (active) in test [3] (setting [8]); 44.6% in test [3] (at 50.0 µM); 37% in test [4] (setting [7]); 98% (active) in test [4] (setting [8]); 96.8% (active) in test [4] (at 50.0 µM). Also, the growth inhibition in test [5] (setting [7]) was 99% (active); in test [5] (setting [8]) it was 98% (active); in test [5] (at 50.0 µM), 98.2% (active); in test [6] (setting [7]), 99% (active); in test [6] (setting [8]), 97% (active); in test [6] (at 50.0 µM), 46.1%.
